# The supplement of paper PMC8728848
# This excerpt belongs to a sample that is enriched for the strongest signals.
# Columns and labels:
# Assay in all cases: glycan array binding signal (z-score within array); higher = stronger binding
# Conditions in all cases: glycan notation: IUPAC condensed, linker removed
# [1] = tested on: Fuc(a1-2)Gal(b1-3)GalNAc(b1-3)Gal
# Procedure, shortened: (§1)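 The binding signal is a Z-score computed within each array and averaged over linkers. Arrays of the same protein sequence at different concentrations or buffers were also averaged together. Data originate from 3228 arrays in the Consortium for Functional Glycomics database, kept only where the protein sequence was available.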
# [2] = tested on: Fuc(a1-2)Gal(b1-3)GlcNAc(b1-2)Man(a1-3)[Fuc(a1-2)Gal(b1-3)GlcNAc(b1-2)Man(a1-6)]Man(b1-4)GlcNAc(b1-4)GlcNAc
# Procedure, shortened: as §1
# [3] = tested on: Fuc(a1-2)Gal(b1-3)GlcNAc6S
# Procedure, shortened: as §1
# Fuc(a1-2)Gal(b1-3)GalNAc = tested on: Fuc(a1-2)Gal(b1-3)GalNAc
# Procedure, shortened: as §1
# [4] = tested on: Fuc(a1-2)Gal(b1-3)GlcNAc(b1-2)Man(a1-3)[Fuc(a1-2)Gal(b1-3)GlcNAc(b1-2)Man(a1-6)]Man(b1-4)GlcNAc(b1-4)[Fuc(a1-6)]GlcNAc
# Procedure, shortened: as §1
# [5] = tested on: Fuc(a1-2)Gal(b1-3)GlcNAc(b1-3)[Fuc(a1-2)Gal(b1-3)GlcNAc(b1-6)]GalNAc
# Procedure, shortened: as §1
# [6] = tested on: Fuc(a1-2)Gal(b1-3)GlcNAc(b1-3)[Fuc(a1-3)[Gal(b1-4)]GlcNAc(b1-6)]Gal(b1-4)Glc
# Procedure, shortened: as §1
# [7] = tested on: Fuc(a1-2)Gal(b1-3)GlcNAc(b1-3)[Gal(b1-4)GlcNAc(b1-6)]Gal(b1-4)Glc
# Procedure, shortened: as §1
# Fuc(a1-2)Gal(b1-3)GlcNAc = tested on: Fuc(a1-2)Gal(b1-3)GlcNAc
# Procedure, shortened: as §1
substance,measurement,setting,value
AgI/IIC123-GFP (Streptococcus mutans),glycan array binding signal (z-score),[1],-0.278
same,glycan array binding signal (z-score),[2],-0.189
LcI (Legionella pneumophila),glycan array binding signal (z-score),[1],4.24
same,glycan array binding signal (z-score),[3],1.6
"SiiE (Salmonella typhimurium), A0A0H3NVH0",glycan array binding signal (z-score),Fuc(a1-2)Gal(b1-3)GalNAc,-1.18
same,glycan array binding signal (z-score),[4],2.35
Epa22,glycan array binding signal (z-score),[5],-0.12
"SpGH101 (Streptococcus pneumoniae), Q8DR60",glycan array binding signal (z-score),[6],-0.216
AgI/II Vhelical-GFP (Streptococcus mutans),glycan array binding signal (z-score),[7],-0.296
"Wza (Escherichia coli), P0A930",glycan array binding signal (z-score),Fuc(a1-2)Gal(b1-3)GlcNAc,0.769
